Six1-Eya2 inh = blocks human Six1 binding to Eya2; AlphaScreen GST-Six1/His-Eya2 binding, biochemical; active compounds read low; activity change, % (concentration not given with the values); hit rate 0.56% among 360,000; in the data active = activity change below about -65%; inconclusive = mostly about -30% to -63%; also: % is scaled to controls: 0 for no effect and ±100 for the full control effect
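Compounds are tested against tagged Six1 and Eya2 proteins bridged by glutathione donor and nickel acceptor beads; after a one-hour incubation at 37 °C without light, AlphaScreen emission is recorded.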
G9a inh = inhibitors of human histone lysine methyltransferase G9a; Q96KQ7; G9a H3K9 monomethylation, AlphaScreen, 2 h; Potency, µM (highest dose often 102 µM), for the others: top-dose activity, negative = inhibition, hits mostly inhibitors; hit rate 8.8% among 350,000; also: potency is read from the fitted curve at half-maximal effect; % is scaled to controls: 0 for no effect and ±100 for the full control effect; nearly all actives have a fitted effect of over 75% in size
Target sequence (Q96KQ7 913-1193 limits assumed): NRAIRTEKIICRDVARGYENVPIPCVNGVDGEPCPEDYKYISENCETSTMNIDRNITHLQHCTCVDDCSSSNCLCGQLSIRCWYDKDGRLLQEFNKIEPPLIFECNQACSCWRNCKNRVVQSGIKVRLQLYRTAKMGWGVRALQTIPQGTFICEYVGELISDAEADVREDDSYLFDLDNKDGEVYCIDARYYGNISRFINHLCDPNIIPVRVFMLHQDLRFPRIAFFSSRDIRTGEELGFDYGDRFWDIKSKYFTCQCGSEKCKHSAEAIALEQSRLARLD
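Readings reflect AlphaScreen signal from monomethyl-H3K9 antibody detection. HMT at 20 nM; substrate b-H3K9 500 nM; cofactor SAM 20 uM; 2 h RT reaction; compounds tested as titrations in qHTS with 15 min preincubation.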
JMJD2A Tudor = inhibitors of human JMJD2A Tudor domain; hit rate 4.4% among 390,000; AlphaScreen JMJD2A-Tudor / H3K4me3 peptide binding; Potency, µM (titrated, usually from 114 µM), without a hit: at the top dose activity change, negative = inhibition, usual class: inhibitors; O75164; also: potency is read from the fitted curve at half-maximal effect; % is scaled to controls: 0 for no effect and ±100 for the full control effect; nearly all actives have a fitted effect of over 50% in size
CtBP-E1A inh = blocks the CtBP interaction with E1A | AlphaScreen GST-E1A/His-CtBP binding, 1536-well; active compounds read low | activity change, % (concentration not given with the values) | hit rate 0.49% among 340,000 | AID 651724; in the data active = activity change below about -65%; inconclusive = mostly about -30% to -63%; also: % is scaled to controls: 0 for no effect and ±100 for the full control effect
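Protein mix (5X: 125 nM each GST-E1A, His-CtBP) was incubated with pinned compound 2 h at 37 deg C in dark, in 50 mM Tris pH 8.0 buffer with 300 mM NaCl. Glutathione donor and nickel acceptor beads followed; AlphaScreen signal read after 1 h.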
HP1b chromo inh = HP1-beta chromodomain-methylated histone interaction inhibition; hit rate 0.56% among 390,000; Potency, µM (doses to about 114 µM), inactives show at the highest dose activity change, negative = inhibition, hits mostly inhibitors; AlphaScreen HP1-beta / biotin-H3K9me3 peptide binding; P83916; AID 540317; also: potency is read from the fitted curve at half-maximal effect; nearly all actives have a fitted effect of over 70% in size
Target sequence (P83916 whole entry, looked up): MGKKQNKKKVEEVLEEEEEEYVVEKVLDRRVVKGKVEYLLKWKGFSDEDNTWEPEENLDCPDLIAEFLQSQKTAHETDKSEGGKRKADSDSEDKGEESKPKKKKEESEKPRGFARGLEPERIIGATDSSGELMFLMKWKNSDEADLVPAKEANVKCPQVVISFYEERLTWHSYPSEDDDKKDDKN
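Compound inhibition of the preformed complex between 50 nM HP1-beta and 50 nM biotinylated H3K9me3 peptide was read by AlphaScreen. Buffer was PBS pH 7.4 with 0.01% Tween-20. Incubations ran 30 min at room temperature, with 10 ug/mL donor/acceptor beads.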
BAZ2B inh = BAZ2B (human) inhibition; hit rate 4.4% among 360,000; AID 504333; AlphaScreen BAZ2B-H3K14Ac peptide displacement; Potency, µM (titrated, usually from 114 µM), without a hit: at the top dose activity change, negative = inhibition, most hits filed as inhibitors; also: potency is read from the fitted curve at half-maximal effect; % is scaled to controls: 0 for no effect and ±100 for the full control effect; nearly all actives have a fitted effect of over 60% in size
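Inhibition is scored as reduced AlphaScreen emission. The BAZ2B/b-H3(5-23)K14Ac complex (50 nM each) in PBS pH 7.4, 0.01% Tween-20 meets compound (up to 110 uM) for 30 min at RT before bead addition.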
* marks the source's active call; other numbers are inactive results; ? = inconclusive; nt = no result given; [ ] = another dose, or the depositor's remark. Only some compounds are listed: those with a hit (about 10% of all), similar ones and a draw of the others. Unless noted, calls follow the shape of the dose curve; as a rule, active = well fitted inhibition curve with a large enough effect; inconclusive = small, poorly fitted or top-dose-only effect; inactive = no such curve, though single readings can be large or run the other way.

SMILES	Six1-Eya2 inh	G9a inh	JMJD2A Tudor	CtBP-E1A inh	HP1b chromo inh	BAZ2B inh
CCN(CC(=O)Nc1ccc2c(c1)OCCO2)CC(=O)Nc1ccccc1C(F)(F)F	1	nt	5µM*	-3	28µM*	nt
CCCCON1C(=O)c2cccc3cccc(c23)C1=O	-3	11%	6%	nt	31%	?
CC(=O)COC(=O)C1CCN(S(=O)(=O)c2cc([N+](=O)[O-])ccc2Cl)CC1	-4	?	56µM*	3	17%	50µM*
Cc1ccc(NC(=O)[C@@H](NC(=O)c2cccc(S(=O)(=O)N3CCOCC3)c2)C(C)C)cc1C	3	13%[59 µM]	0%	5	20%	10%
CCOc1ccccc1CNC(=O)c1ccc(NC(=O)N2CCSc3ncccc32)cc1	nt	-5%[59 µM]	3%	nt	38%	-17%
COc1ccc(CNC(=O)c2cc3cccc4c3n2CC(C)S4)cc1 (stereo unspecified)	nt	?	12%	nt	91%	3%
COc1ccc(CCN(C)C(=O)CN2C(=O)NC3(CCCCC3C)C2=O)cc1OC (stereo unspecified)	1	?	-5%	6	33%	6%
CCOC(=O)c1c(NC(=O)C2COc3ccccc3O2)sc(C(C)=O)c1C (stereo unspecified)	-3	50µM*	-14%	-20	-17%	4%
CCOc1ccccc1CN(CCc1ccc2c(c1)OCO2)Cc1cccc(OC)c1OC	nt	2.5µM*	4.5µM*	nt	?	50µM*
CC(/C=N/N1CCN(Cc2ccccc2)CC1)=C\c1ccccc1	?	28µM*	45µM*	?	?	50µM*
C=CCn1c(CSc2ccc(C)cc2)n[nH]c1=S	-1	8.9µM*	12%	nt	63%	-25%
CSc1nsc(SCC(=O)NCc2ccccc2)n1	11	40µM*	-15%	5	31%	0%
O=C1C=CC(=O)c2c(O)c(N3CCN(CCOCCO)CC3)c(Br)c(O)c21	-69*	nt	56µM*	-26	8.9µM*	nt
CCn1c(SCC(N)=O)nc2sc3c(c2c1=O)CCN(C)C3	-7	56µM*	-24%	5	31%	-2%
COc1ccc2c(c1)c(C(=O)N/N=C/c1ccc(O)c(O)c1)c(C)n2C	-3	50µM*	-26%	-10	-6%	?
O=C(c1ccc(-c2cccc(Cl)c2Cl)o1)N1CCOCC1	0	40µM*	-12%	-9	11%	-29%
Cc1ccc(-c2csc(NC(=O)Cc3ccc(F)cc3)n2)o1	-5	10µM*	-32%	0	?	-33%
CCCC1=C/C(=C/c2ccc(-c3ccccc3OC)o2)C(=O)O1	-15	28µM*	?	17	-28%	40µM*
Cc1ccc(NC(=O)COC(=O)CCc2nc3ccccc3c(=O)[nH]2)cc1Cl	5	35µM*	13%	-6	30%	-12%
CCC(=O)/C=C1/Sc2ccccc2N1CC	-4	8.9µM*	?	-1	-14%	-9%
CN(CCCN(Cc1ccc(Cl)cc1)c1ccc(Br)cn1)C(=S)NCCCc1cnc[nH]1	nt	nt	56µM*	nt	?	nt
O=C(CN1CCN(S(=O)(=O)c2ccccc2)CC1)NCCc1ccccc1	15	23%	-8%	-20	29%	0%
CCCS(=O)(=O)NC(=O)C1(C)CCN(C(=O)c2ccc(C(F)(F)F)cc2)C1 (stereo unspecified)	9	nt	nt	-22	nt	nt
Cc1cc(NS(=O)(=O)c2ccc(NC(=O)/C=C/c3ccco3)cc2)nc(C)n1	-17	50µM*	-16%	-13	-5%	-17%
Cc1nn(S(=O)(=O)c2ccc(C(C)(C)C)cc2)c(C)c1S(=O)(=O)N1CCOCC1	5	?	?	6	56%	-25%
SMILES	Six1-Eya2 inh	G9a inh	JMJD2A Tudor	CtBP-E1A inh	HP1b chromo inh	BAZ2B inh
O=C(O)c1cccc(NC(=O)c2ccc3c(c2)C(=O)N(C2CCCCC2)C3=O)c1	-3	106%	-17%	-5	23%	5%
COC(=O)c1sc(N2C(=O)C(O)=C(C(=O)c3ccc(C)o3)C2c2ccco2)nc1C (stereo unspecified)	3	nt	-26%	-1	7%	-5%
CC(=O)Nc1nc(N)n(-c2ccccc2)n1	0	-16%[59 µM]	-34%	-3	5%	?
Cc1cccc(N2CCN(C(=O)C3CCCN(S(=O)(=O)c4ccc(Br)s4)C3)CC2)c1C (stereo unspecified)	nt	?	-5%	nt	34%	-18%
COc1cccc(CN2CCN(Cc3cc(OC)c(OC)cc3OC)CC2)c1	2	45µM*	1.6µM*	10	18µM*	20µM*
Cc1nc2cnc(N(C)C)nc2n(C2CC2)c1=O	nt	1%[0.501 µM]	nt	nt	nt	nt
Cc1ccc(S(=O)(=O)N2CCc3ccccc3C2)cc1	15	103%	31%	nt	38%	37%
Cc1c(C(=O)N/N=C/c2ccccn2)nnn1-c1nonc1N	?	?	89µM*	-19	29%	45µM*
Cc1ccccc1NC(=O)/C(C#N)=C/c1ccc(-c2ccc(Cl)c(C(=O)O)c2)o1	-15	-22%[59 µM]	-10%	-13	32%	-25%
COC(=O)c1ccc(N/C(=N/S(=O)(=O)c2ccccc2)c2ccccc2)cc1	-17	-3%	-16%	-21	27%	0%
Cc1ccccc1C(=O)N1CCC(C(=O)NN2C(=O)NC3(CCCCC3)C2=O)CC1	-1	21%[12.7 µM]	-8%	-24	22%	-5%
CC(/C=C1\SC(=Nc2cccnc2)NC1=O)=C\c1ccccc1	1	nt	79µM*	11	-16%	-10%
CC(C)NC(=O)C1(C)CN(S(C)(=O)=O)CC(=O)N1CCCn1ccnc1 (stereo unspecified)	2	nt	nt	5	nt	nt
CN1CCN(c2nc(-c3cc4ccccc4o3)cs2)CC1	5	?	-5%	8	34%	?
CNc1cncc(-c2ccc(S(C)(=O)=O)cc2)n1	6	nt	nt	1	nt	nt

Bioassay records (PubChem)
